Compounds without any hit were thinned out: in the full panel of roughly 83,000, 20% have a hit.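 Negative percent growth values reflect cell death: -40 means 40% of the cells present at the start died, and -100 means all died.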 Calls of active or inactive are those of the source.
The compounds below were run on HS 578T breast (assay: NCI-60 one-dose screen, 48 h (100 = growth as untreated, 0 = no growth, -100 = all killed)). Conditions: 10 µM unless noted.
Method: Growth inhibition of the HS 578T human tumor cell line is measured as a screen for anti-cancer activity. Cells are grown in 96 well plates and exposed to the test compound for 48 hours. Compounds are tested at a single concentration, which is 10^-5 M for most compounds. The reported endpoint is percent growth (GI% or GIPRCNT), where numbers from 0 - 100% represent growth inhibition, and numbers from -100% - 0 represent cell death. For example, a value of 40 represents 60% growth inhibition. A value of 0 means no net growth occurred over the course of the experiment. A value of -40 indicates 40% of cells at the beginning of the experiment died by the end of the experiment. A value of -100 means all cells are dead at the end of the experiment.
NCI-60 Human Tumor Cell Lines Screen was performed using the standard one-dose NCI protocol, which is described in more detail at https://dtp.cancer.gov/discovery_development/nci-60/default.htm.
Compounds with GIPRCNT values below 10 were considered active. Activity score was based on GIPRCNT using the following formula: […]
Score is 0 for GIPRCNT values of 100 or above, 50 for GIPRCNT values of 0, and 100 for GIPRCNT values of -100.
With `C#CCC(C(=O)OCC)C(=O)OCC` the growth was 104% (inactive). With `COc1ccc(-c2cc(-c3ccccc3)nc(SCCCCCC(=O)NO)n2)cc1` the growth was 56% (inactive). In the case of `CN(C)C(=S)Sc1ccc([N+](=O)[O-])cc1[N+](=O)[O-]`, the growth is reported as 97.5% (inactive). In the case of `c1cc2ccc1CNCCN1CCNCc3ccc(cc3)Oc3ccc(cc3)CNCCN(CCNCc3ccc(cc3)O2)CCNCc2ccc(cc2)Oc2ccc(cc2)CNCC1`, the growth is reported as -48.7% (active). For `O=C(C[n+]1ccn(CC(OCc2ccc(Cl)cc2Cl)c2ccc(Cl)cc2Cl)c1)c1ccc(F)cc1` (stereo not given), the growth was -57.1% (active). For `Cn1cc(-c2noc(-c3cn(C)c4ncc(F)cc34)n2)c2cc(Cl)ccc21`, the growth was 47% (inactive). `CCCc1cc2cc(-n3nc(C)c4c3CC(C)(C)CC4=O)cc(NC3CCSCC3)c2c(=O)[nH]1` was tested, and the growth was 79.2% (inactive). For `O=S(=O)(/N=c1/n(-c2ccccc2)nc2n1CCN2C1=NCCN1)c1ccc(-c2ccccc2)cc1`, the growth was 93.4% (inactive). With `COc1cc2c(cc1OC(C)=O)C(=O)CCCC2` the growth was 84.3% (inactive). In the case of `O=S(=O)(NCc1ccccc1)c1ncnc2nc[nH]c12`, the growth is reported as 116% (inactive). For `COc1cc(NCc2cn(-c3ccc(C(=O)O)cc3)nc2-c2ccc(C(=O)O)cc2)cc(OC)c1OC`, the growth was 95.6% (inactive). In the case of `Cc1cc(C)c(O)c(CNCCCNCc2cc(C)cc(C)c2O)c1`, the growth is reported as 11.2% (inactive). `O=C1NC(=O)C(Cc2ccccc2)(Cc2ccccc2)N1` was tested, and the growth was 111% (inactive). With `C=C(C)[C@@H]1CC[C@]2(C(=O)OC)CC[C@]3(C)[C@H](CC[C@@H]4[C@@](C)(CCc5nn[nH]n5)[C@H](C(=C)C)CC[C@]43C)[C@@H]12` the growth was -31% [100 µM] (active). `Cc1cnc(N)nc1OCC(C)(C)CNC(=O)c1cccc(-c2ccc(S(=O)(=O)Nc3ccc4c(c3)N(C(=O)C3CC3)CCC4)cc2)c1` was tested, and the growth was 64.4% (inactive). With `COc1cc(-c2cc(-c3ccc(Nc4ncnc5cc(Cl)ccc45)cc3)nc(N3CCCCC3)n2)cc(OC)c1OC` the growth was 98.7% (inactive). For `O=[N+]([O-])c1cc([N+](=O)[O-])c(NN=C(c2ccc(O)cc2)c2ccc(O)cc2)cc1Cl`, the growth was -55.6% (active). In the case of `COc1c(B(O)O)cccc1-c1nc2ccc3[nH]ncc3c2c2c1CCC2`, the growth is reported as 17.7% (inactive). With `Cc1ccc(Cn2c(O)c(N=NC(=O)c3ccc(S(N)(=O)=O)cc3)c3ccccc32)cc1` the growth was 101% (inactive). `Cc1ccc(S(=O)(=O)Oc2ccc([N+](=O)[O-])cc2[N+](=O)[O-])cc1` was tested, and the growth was 123% (inactive). With `O=C1CC(c2ccc3c(c2)OCO3)Nc2ccccc21` (stereo not given) the growth was 20.2% (inactive). In the case of `COc1ncc(-c2ccc3nc(N)n(-c4ccccc4C(F)(F)F)c(=O)c3c2)cc1S(=O)(=O)Nc1ccc(F)cc1F`, the growth is reported as 42.3% (inactive). For `C#CC(OC(=O)N(C)C)(c1ccccc1)c1ccc(F)cc1` (stereo not given), the growth was 128% (inactive). `NC(=O)c1c(NC(=O)COC(=O)Cc2ccccc2F)sc2c1CCC2` was tested, and the growth was 109% (inactive). With `O=C(Oc1ccc(Cl)cc1[N+](=O)[O-])Oc1ccc(Cl)cc1[N+](=O)[O-]` the growth was 104% (inactive). For `CCC(Br)(CC)C(=O)c1ccc(OCC(=O)O)c(Cl)c1Cl`, the growth was 107% (inactive). In the case of `Cc1nc(Cl)cc(N(c2cc(Cl)nc(C)n2)c2ncc(C(=O)Nc3c(C)cccc3Cl)s2)n1`, the growth is reported as -1.46% (active). For `CCOC(=O)C(C(C)=O)c1nc2sc3cc(Cl)c(Cl)cc3n2c(=O)c1C#N` (stereo not given), the growth was 114% (inactive). With `CC(C)C1=NOC(=O)C1=Cc1cn(-c2ccccc2)nc1-c1ccccc1` the growth was 64% (inactive). In the case of `C#C[C@]1(O)CC[C@H]2[C@@H]3CC=C4c5nc(Nc6ncccn6)sc5CC[C@]4(C)[C@H]3CC[C@@]21C`, the growth is reported as 1.8% (active). `O=c1[nH]c2cc(Cl)c(Cl)cc2n2cc3ncccc3c12` was tested, and the growth was 99.2% (inactive). `COc1ccc(C(C(=O)O)c2ccc(OC)cc2)cc1` was tested, and the growth was 129% (inactive). `CCOC(=O)C(=Cc1ccccc1[N+](=O)[O-])C(=O)OCC` was tested, and the growth was 47.2% (inactive). In the case of `Cn1cc(-c2nnc(-c3cn(C)c4ncccc34)o2)c2ccccc21`, the growth is reported as 30.9% (inactive). `Ic1ccc2[nH]cc(SSc3c[nH]c4ccc(I)cc34)c2c1` was tested, and the growth was 65.7% (inactive). For `COc1ccc2c(c1)C(C)Cc1c(ncnc1-n1cnc3ccccc31)N2C` (stereo not given), the growth was 31.6% (inactive). `COc1cc(/C=C/C(=O)/C=C/c2ccc(-n3ccnc3C)cc2)ccc1O` was tested, and the growth was 68.6% (inactive). `COCCCNc1nc(NC(=O)c2cc(OC)cc(OC)c2)cc(-c2cccnc2)n1` was tested, and the growth was 95.3% (inactive). In the case of `COc1ncc(-c2ccc3nccc(C#CCCCCC(=O)O)c3c2)cc1NS(=O)(=O)c1ccc(F)cc1F`, the growth is reported as -10.2% (active). In the case of `CC(C)c1ccc(C(=O)Nc2sc3c(c2C#N)CCC(=O)C3)cc1`, the growth is reported as 25.4% (inactive).
